HTR5A ag = activates human HTR5A in OPRM1-OPRD1 agonist counter-screen | activation, % at 9.3 µM | HTR5A agonist assay, luminescence, cell-based | hit rate 0.61% among 340,000; in the data active means activation mostly above about 9.5%, no sharp cut-off; inactive means mostly below about 7.6%
Target sequence (P47898 whole entry, looked up): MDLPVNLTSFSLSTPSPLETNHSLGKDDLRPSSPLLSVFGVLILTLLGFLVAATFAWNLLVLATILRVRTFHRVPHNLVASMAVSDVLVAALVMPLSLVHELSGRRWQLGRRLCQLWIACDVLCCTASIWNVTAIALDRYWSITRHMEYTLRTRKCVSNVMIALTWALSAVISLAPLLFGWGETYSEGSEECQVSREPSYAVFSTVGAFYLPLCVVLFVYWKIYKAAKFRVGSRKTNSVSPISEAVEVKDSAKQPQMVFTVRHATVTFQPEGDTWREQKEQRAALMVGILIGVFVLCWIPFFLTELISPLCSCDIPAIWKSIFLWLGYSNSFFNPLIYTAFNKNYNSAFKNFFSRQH
HTR5A inv ag = HTR5A inverse agonism, opioid heterodimer counter-screen; P47898; HTR5A cell line, luminescence; inhibition, % at 9.3 µM; AID 504634; hit rate 0.083% among 340,000; in the data active means inhibition mostly above about 23%, no sharp cut-off; inactive means mostly below about 18%
MOR-DOR inv ag = mu-delta opioid heterodimer inverse agonism. P35372+P41143. cell-based MOR-DOR heterodimer luminescence. inhibition, % at 9.3 µM. hit rate 0.21% among 340,000. AID 504357; in the data active means inhibition above about 22%, passing the limit was not always enough
MOR-DOR ag-1 = agonists of human mu-delta opioid receptor heterodimerization; P35372+P41143; cells, OPRM1-OPRD1 heterodimerization, luminescence; activation, % at 9.3 µM; hit rate 0.3% among 340,000
MOR-DOR ag-2 = opioid heterodimer agonism, HTR5A counter-screen; shares compounds with HTR5A ag; U2OS counter-screen cells, complementation luminescence, 3 h; activation, % at 9.3 µM; hit rate 13% among 800; AID 504913
HTR5A ag confirm = confirmation of human HTR5A agonists. activation, % at 9.3 µM. hit rate 17% among 800. AID 504915. shares compounds with HTR5A ag. HTR5A agonist cell assay, luminescence; in the data active means activation above about 17%
Each line names hits and unclear results; the compound was inactive in the other large screens (follow-up assays come after a bar, where shown); ! = not active in a repeat. Hits are enriched below; roughly 1.1% of the tested compounds scored in any of these assays. Unless noted, no stated cut-off is given here; in the data, active means activation above about 18%; inactive means the rest.

COc1ccccc1NCC(=O)N/N=C(\C)c1ccc(Br)s1	HTR5A ag 45.8 | MOR-DOR ag-2 inactive | HTR5A ag confirm 35.5
CCOC(=O)c1cccc(NC(=O)C2CCC(CNc3c(N4CCOCC4)c(=O)c3=O)CC2)c1 (configuration not stated)	HTR5A ag 22.0 | MOR-DOR ag-2 inactive | HTR5A ag confirm inactive
O=c1c(Cc2ccc(F)cc2)c(O)ccn1Cc1ccc(Cl)cc1Cl	HTR5A ag 20.1 | MOR-DOR ag-2 inactive | HTR5A ag confirm 47.3
Cc1c(N=C/C=C2/N(C)c3ccccc3C2(C)C)c(=O)n(-c2ccccc2)n1C	HTR5A ag 22 | MOR-DOR ag-2 inactive | HTR5A ag confirm 29!
COc1cc(Cl)c(C)cc1NC(=O)CN(C)Cc1cccc(OC)c1OC	none
CCOc1cc(CNc2ccc(O)cc2)cc(Br)c1OCc1ccccc1F	none
CN(C)c1cccc(C(=O)NCC2CCCO2)c1 (configuration not stated)	HTR5A ag 20.5 | MOR-DOR ag-2 inactive | HTR5A ag confirm inactive
Cc1ccc(-c2nn(-c3cccc(F)c3)cc2CN(Cc2nccn2C)C(C)C)o1	none
COc1ccc(CCNS(=O)(=O)c2ccc(OC)c(OC)c2)cc1OC	HTR5A ag 17.2 | MOR-DOR ag-2 inactive | HTR5A ag confirm inactive
COc1ccc(OC)c2nc(-c3ccc4c(c3)OCO4)ccc12	none
O=C(c1ccc(Cl)c(S(=O)(=O)N2CCOCC2)c1)N1CCN(c2ccccc2F)CC1	none
CC(=O)Nc1ccc(S(=O)(=O)NCCc2c[nH]c3ccc(C)cc23)cc1	HTR5A ag 26.8 | MOR-DOR ag-2 60.2 | HTR5A ag confirm inactive
O=C(CNc1cccc(C(F)(F)F)c1)Nc1cccc(S(=O)(=O)N2CCCC2)c1	HTR5A ag 19.2 | MOR-DOR ag-2 inactive | HTR5A ag confirm inactive
CCN(CC)C(=O)Cn1c(=O)n(Cc2ccc(F)cc2)c(=O)c2sccc21	none
NC(=O)c1ccc(NC(=O)COC(=O)CCSc2ccccc2)cc1	HTR5A ag 15 | MOR-DOR ag-2 inactive | HTR5A ag confirm inactive

Compound activity: PubChem, The Scripps Research Institute Molecular Screening Center
